Experiment: plasmodial surface anion channel blockers, osmotic lysis – cell-based, P. falciparum Indochina, OD700, 18 h, primary screen (AID 1157)
Settings: P. falciparum Indochina infected erythrocytes, osmotic lysis OD700, 18 h; higher = more signal, called active from +8 up or from −8 down

z-score, inactive:
CCOC(=O)C[C@H]1[C@H](OC(=O)Cc2ccc3c(c2)OCO3)[C@@H](NC(=O)CC(C)C)c2cc(OCCCO)ccc2N1C(=O)Cc1ccc(OC)cc1 -1.3
[N-]=[N+]=NCc1ccccc1C[C@@]1(C(=O)NCc2ccccc2)N=C(c2ccc(OCCCO)cc2)O[C@@H]1c1ccccc1N=[N+]=[N-] 3.61
O=C1C2C=CC(C(O)c3ccc(F)cc3)N(n3cnnc3)C2C(=O)N1Cc1ccccc1 (stereo not given) -2.02
NC(=O)NCC#Cc1ccc2c(c1)[C@]1(C(=O)N2)[C@H](C(=O)NC[C@H](O)c2ccccc2)[C@H]2C(=O)O[C@H](c3ccccc3)[C@H](c3ccccc3)N2[C@@H]1c1ccc(OCCO)cc1 0.49
O=C1O[C@H](c2ccccc2)[C@H](c2ccccc2)N2[C@H]1[C@@H](C(=O)N1CCN(c3ncccn3)CC1)[C@]1(C(=O)Nc3ccc(C#CC4(O)CCCCCC4)cc31)[C@H]2c1ccc(OCCO)cc1 1.33
CCOc1cc(C(O)C2C=CC3C(=O)N(C)C(=O)C3N2Nc2ccccc2)ccc1O (stereo not given) 1.42
CN(C)CCCNC(=O)[C@@H]1c2ccccc2C(=O)N(Cc2ccccc2Cl)[C@H]1c1ccc(CO)cc1 0.599
[N-]=[N+]=NCc1ccccc1[C@H]1OC(c2ccc(OCCCO)cc2)=N[C@@]1(CCS(=O)(=O)c1ccccc1)C(=O)N1CCCCC1 1.5
O=C1NC(=O)C2C1C=CC(C(O)c1ccco1)N2Nc1ccccn1 (stereo not given) 0.581
CCCCC(O)C1C=CC2C(=O)N(c3ccccc3)C(=O)C2N1Nc1ccc(C(C)C)cc1 (stereo not given) 1.39
C=CC[C@@]1(C(=O)N2CCOCC2)N=C(c2ccc(OCCCO)cc2)O[C@@H]1c1ccccc1CN=[N+]=[N-] 0.986
COC(=O)[C@H](Cc1ccccc1)N1CC(/C=C/C2CC2)=C[C@H]1[C@H](O)Cc1ccccc1 0.5
C=CC[C@]1(C(=O)NCCN2CCOCC2)N=C(c2ccc(OCCCO)cc2)O[C@H]1c1ccccc1CN=[N+]=[N-] 0.79
COC(=O)[C@@]1(Cc2ccc(F)cc2)[C@H]2c3cc(C(=O)N4CCCC4)n(CCc4ccc(O)c(O)c4)c3C[C@H]2CN1C(=O)c1ccccc1 0.936
[N-]=[N+]=NCc1ccccc1[C@H]1OC(c2ccc(OCCCO)cc2)=N[C@@]1(CCS(=O)(=O)c1ccccc1)C(=O)NCC(O)CO (stereo not given in full) 2.78
C[C@]1(C(=O)NC2CC2)c2ccccc2C(=O)N(Cc2ccccc2)[C@H]1c1ccc(CO)cc1 -0.779
COC(=O)C(CC#Cc1ccc2c(c1)[C@]1(C(=O)N2)[C@H](c2ccccc2OCCO)N2[C@H](c3ccccc3)[C@H](c3ccccc3)OC(=O)[C@H]2[C@@H]1C(=O)NC[C@H](O)c1ccccc1)C(=O)OC 0.957
COCCOC(=O)N1C(=O)[C@@]2(c3cc(C#CCCO)ccc31)[C@H](C(=O)Nc1nc3ccccc3s1)[C@H]1C(=O)O[C@H](c3ccccc3)[C@H](c3ccccc3)N1[C@@H]2c1ccccc1OCCO 1.36
COCCOC(=O)N1C(=O)[C@@]2(c3cc(C#CC4=CCCCC4)ccc31)[C@H](c1ccc(O)cc1)N1[C@H](c3ccccc3)[C@H](c3ccccc3)OC(=O)[C@H]1[C@@H]2C(=O)N1CCN(c2ncccn2)CC1 0.0164
C[C@@H]1NC(=O)[C@@]23C(=O)N[C@@H](Cc4ccccc4)C2[C@H](C)[C@@]2(C)O[C@H]2C3/C=C/C/C=C\CNC(=O)[C@@H]2CCCN2C1=O (stereo not given in full) -0.161

Reference: PubChem BioAssay
